# In the library only some 1.9% were active in any assay of this set; here they are far more common.
# Integrin act MD – activates integrin-mediated alleviation for muscular dystrophy. alpha7betagal myoblasts, beta-gal FDG fluorescence, 48 h. Potency, µM (top dose mostly 38.3 µM), for inactives: at the highest dose activation, actives largely listed as activators. 350,000 compounds, 0.064% hits. AID 624291;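 note: potency is the fitted concentration of half-maximal effect; 100% = response of the positive control SU9516; nearly all actives have a fitted effect of over 60% in size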
#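 Alpha7betagal+/- myoblasts (passage 13) were plated 16-24 hr, then exposed to compounds (1:260 dilution of DMSO stock) for 48 hours at 37C. After MPER lysis, β-galactosidase reporter activity was read as FDG fluorescence (ex 480/em 540) after 30 minutes.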
# ClpP mod – qHTS Assay for Activators of ClpP. ATP-dependent Clp protease proteolytic subunit (Bacillus subtilis (strain 168)), P80244. purified B. subtilis ClpP, FRET peptide cleavage, 20 min. Potency, µM (top dose mostly 57.5 µM), inactives show at the top dose activity change, negative = active. 340,000 compounds, 1.9% hits; active = well fitted falling curve with a large enough effect; inconclusive = small, poorly fitted or top-dose-only effect; inactive = no such curve, though single readings can be large or run the other way; note: potency is the fitted concentration of half-maximal effect; the source files actives as falling curves though it sought activators and does not explain the sign; nearly all actives have a fitted effect of over 65% in size
#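 ClpP 10 microg/mL final, pH 8 Tris/KCl buffer with BSA, glycerol, Tween-20; compound pinned in; FRET-FV substrate; RT 20 min; Ex320/Em430; ΔFRET vs ADEP 5.8 microM, DMSO, no enzyme.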
# IL-2 act – activates IL-2 in a cell-based reporter assay; IL-2 activation reporter assay, cell-based qHTS; stimulated with anti-CD3/CD4/CD28 beads; in transgenic mouse T cells; activation, % (series mostly up to about 46 µM); 360,000 compounds, 0.065% hits; AID 652025; in the data active = activation above about 50%; inconclusive = mostly about 30% to 49%; note: 0% is about no effect
#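 Readout: EGFP and DsRed signals by fluorescent plate cytometry. Unstimulated transgenic mouse T cells received compound 60 min before antibody-bead stimulation, then incubated 18 h at 37 degrees C.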
# PKM2 activator – activators of human pyruvate kinase M2 | P14618 | purified PKM2, Kinase-Glo ATP luminescence, activation; response scale: 0% is enzyme alone, no compound | Potency, µM (highest dose often 57.5 µM), inactives show at the highest dose activation, usual class: activators | 260,000 compounds, 0.34% hits | AID 1631; note: potency is the fitted concentration of half-maximal effect; % is set by controls: 0 for no effect and ±100 for the full control effect; nearly all actives have a fitted effect of over 55% in size
# Target sequence (P14618 whole entry, looked up): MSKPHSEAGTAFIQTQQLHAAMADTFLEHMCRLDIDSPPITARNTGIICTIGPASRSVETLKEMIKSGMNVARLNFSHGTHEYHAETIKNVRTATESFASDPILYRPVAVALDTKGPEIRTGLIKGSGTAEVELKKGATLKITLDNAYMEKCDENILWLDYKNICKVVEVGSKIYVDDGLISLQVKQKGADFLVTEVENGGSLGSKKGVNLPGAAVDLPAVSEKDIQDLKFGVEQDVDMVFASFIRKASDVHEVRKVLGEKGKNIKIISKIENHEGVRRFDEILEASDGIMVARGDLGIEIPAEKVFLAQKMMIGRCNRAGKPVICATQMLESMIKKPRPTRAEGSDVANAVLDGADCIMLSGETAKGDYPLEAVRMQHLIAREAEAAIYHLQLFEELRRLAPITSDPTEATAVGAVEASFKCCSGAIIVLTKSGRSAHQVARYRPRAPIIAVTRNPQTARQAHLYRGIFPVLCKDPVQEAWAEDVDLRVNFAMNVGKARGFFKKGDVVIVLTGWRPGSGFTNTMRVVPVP
#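 Kinase-Glo luminescence reports ATP generated from ADP (0.1 mM) and PEP (0.5 mM) by purified hPK-M2 after 1 h at room temperature, pH 7.2 imidazole buffer; intermediate enzyme activity allows detecting inhibitors and activators.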
# Pin1 inhibitor – inhibitors of human Pin1. Q13526. Pin1 FP peptide displacement, HiFluor488, 10 min. Potency, µM (top dose mostly 115 µM), for the others: top-dose activity, negative = inhibition, usual class: inhibitors. 390,000 compounds, 0.009% hits. AID 504891; active = well fitted inhibition curve with a large enough effect in the polarisation, with a control signal flat, not every such curve was filed as active; inconclusive = small, poorly fitted or top-dose-only effect, or effect the other way, or a change in a side signal; inactive = no such curve, though single readings can be large or run the other way; the % refers to the polarisation; note: potency is the fitted concentration of half-maximal effect; % is set by controls: 0 for no effect and ±100 for the full control effect
# Target sequence (Q13526 whole entry, looked up): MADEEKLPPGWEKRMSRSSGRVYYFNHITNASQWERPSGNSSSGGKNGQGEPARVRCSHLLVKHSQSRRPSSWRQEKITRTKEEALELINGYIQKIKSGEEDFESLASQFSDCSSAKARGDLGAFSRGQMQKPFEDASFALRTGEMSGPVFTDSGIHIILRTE
# USP2a block – USP2a (human) protease inhibition | O75604 | USP2 core, Ub-CHOP2 coupled fluorogenic reporter, 485/531 | Potency, µM (titrated, usually from 38.3 µM), without a hit: at the top dose activity change, negative = inhibition, actives largely listed as inhibitors | 330,000 compounds, 0.01% hits | AID 463254;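 note: potency is the fitted concentration of half-maximal effect; plate controls were DMSO wells for no effect and full inhibition by NEM control for full effect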
#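 USP2 core (10nM final) preincubated 30min RT with compound in 20mM Tris-HCl pH 8.0, 2mM CaCl2, 2mM beta-mercaptoethanol, 0.05% CHAPS; 25nM Ub-CHOP2 plus 25nM reporter substrate added, fluorescence (Ex485/Em531) read after 60min.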
# Active calls of the source: *; ? = inconclusive; / = no result given. Unless noted, calls come from the whole dose curve; as a rule, active = well fitted curve in the direction sought with a large enough effect; inconclusive = small, poorly fitted or top-dose-only effect, or another doubt; inactive = no such curve, though single readings can be large; an effect the other way counts as inactive or inconclusive.
SMILES,Integrin act MD,ClpP mod,IL-2 act,PKM2 activator,Pin1 inhibitor,USP2a block
CCCN1CNc2c(c(=O)[nH]c(=S)n2CCc2cc(Cl)ccc2Cl)C1,/,1.8%,/,/,-3.1%,/
Cc1c(-c2ccco2)[n+](=O)c2c(n1[O-])CCCCC2,16.1%,-5.2%,-2.3,-3.8%,-5.5%,1.8%
CC(C)(C)OC(=O)N1CCCC1C(=O)NC1COC2CC(n3cc(F)c(=O)[nH]c3=O)OC12 (stereo not given),/,/,/,/,-0.2%,/
CCOC(=O)C1CCN(C(=O)COC(=O)c2oc3ccc(OC)cc3c2C)CC1,-16.9%,4.1%,1.1,/,-5.8%,0.8%
Cc1ccccc1CN1[C@H]2CCCC[C@@H]2OCCS1(=O)=O,/,-2.6%,/,/,/,/
C(=C\c1nc2ccccc2s1)/c1ccc2c(c1)OCO2,/,4.3%,/,/,/,/
O=C(O)CN(c1ccccn1)S(=O)(=O)c1ccccc1,9.6%,28.2µM*,-0.3,-11.0%,0.9%,-1.8%
CCN(CC(=O)NC1CCS(=O)(=O)C1)S(=O)(=O)c1ccc2ccccc2c1 (stereo not given),-4.2%,25.1µM*,-1.9,1.1%,-0.2%,-0.7%
CC(C)(CC(=O)O)CC(=O)N1CCCN(c2nccc(C(F)(F)F)n2)CC1,3.98µM*,-3.7%,-3.5,/,-1.0%,0.0%
CCN1C(=O)[C@@H]2Cc3c([nH]c4ccccc34)C(c3cc(OC)c(OC)c(OC)c3)N2C1=S (stereo not given in full),-41.2%,-2.2%,93.7*,/,?,?
O=C(Cc1ccccc1)NCC(=O)OCC(=O)c1cccc2ccccc12,/,0.5%,/,/,3.7%,/
O=C(CCCc1cccs1)N1CCN(S(=O)(=O)c2ccccc2Br)CC1,0.6%,-1.4%,-1.6,11.2µM*,5.4%,4.1%
COC(=O)c1cc(-c2c(C)oc3cc(OC)ccc3c2=O)c(C)o1,6.4%,1.2%,2.5,6.1%,1.9%,10.1%
CCOc1ccc2nc(C)cc(C(=O)O)c2c1,1.1%,3.16µM*,-1.4,-1.7%,-8.3%,0.2%
CCc1cccc(NS(=O)(=O)c2ccc3c(c2)CCC(=O)N3)c1,7.9%,/,0.6,2.82µM*,-3.5%,-0.2%
COc1ccc(-c2cc(C#N)nc(Cl)n2)cc1,-26.9%,0.0%,-0.8,6.8%,-2.5%,-1.0%
CCCCC(=O)Nc1cc(N(C)C)nc2ccccc12,-13.9%,8.91µM*,-0.4,-6.0%,-2.8%,0.7%
CCOC(=O)C1CCCN(C(=O)CCC(=O)Nc2ccc3nc(N4CCOCC4)cc(C)c3c2)C1 (stereo not given),-20.1%,8.91µM*,-0.4,1.3%,-9.0%,0.0%
CCOc1cc(/C=C2\SC(=S)N(Nc3ccccc3)C2=O)ccc1O,-3.9%,-1.9%,-0.1,-2.9%,78.7%,-6.0%
O=C(c1ccco1)N1CCN(/C=C2\Nc3ccccc3C(=O)N2c2ccc(F)cc2)CC1,/,-0.4%,/,/,-2.1%,/
O=C(Nc1ccc(F)c(F)c1)c1cnn2c1NC(=C1CC1)C=C2C(F)(F)F,/,-1.3%,/,/,/,/
O=[N+]([O-])c1ccc(Nc2nc(NCCN3CCOCC3)nc(Nc3ccc(Cl)cc3)n2)cc1,/,-1.4%,/,/,/,/
O=C(O)c1ccc2nc(-c3ccccc3)c(-c3ccccc3)nc2c1,-20.3%,22.4µM*,-3.2,-2.2%,7.6%,-0.2%
CNc1cc2c(cc1S(=O)(=O)Nc1ccc(C)c(C)c1)CCC(=O)N2,/,/,/,/,0.5%,/
O=C(CN1C(=O)C(=O)c2ccccc21)NCCc1ccccc1,-18.0%,-0.7%,-0.4,31.6µM*,2.1%,-4.4%
SMILES,Integrin act MD,ClpP mod,IL-2 act,PKM2 activator,Pin1 inhibitor,USP2a block
COC(=O)c1cc(NS(=O)(=O)c2ccc(NCc3cccnc3)c(N)c2)cc(C(=O)OC)c1,14.4%,-1.7%,0.1,7.2%,0.2%,-0.4%
O=S(Cc1ccc(Br)cc1)Cc1nnc(SCc2c(F)cccc2Cl)n1-c1ccccc1 (stereo not given),35.7%,31.6µM*,-0.7,-0.2%,?,-3.9%
COc1ccc2oc(C(=O)OCC(=O)Nc3ccc(OC)c(S(N)(=O)=O)c3)c(C)c2c1,-10.2%,28.2µM*,0.1,/,18.5%,-0.1%
c1c[nH]c(C2CCN(c3ncc(-c4ccc5c(c4)OCCCO5)s3)CC2)n1,/,/,/,/,4.3%,/
CC(=O)OCCNC(=O)c1cc2ccccc2oc1=O,11.2%,25.1µM*,4.1,-0.2%,-2.1%,1.4%
CCOc1ccc(N2C(=O)S/C(=C\c3cccn3C)C2=O)cc1,-37.4%,0.8%,0.9,4.9%,?,-0.7%
CCc1ccc(CNC(=O)c2cnc(N3CCCCC3)c3ccccc23)cc1,/,31.6µM*,/,/,3.8%,/
COc1ccccc1C(=O)NC(CCSC)C(=O)NNC(=O)c1ccc(F)cc1 (stereo not given),12.3%,28.2µM*,-3.9,-4.5%,0.2%,0.6%
CCOC(=O)N1CCN(C(=O)CCS(=O)(=O)c2ccc3c(c2)CCN3C(=O)CC)CC1,-8.2%,1.5%,-1.2,3.1%,0.3%,1.1%
COc1ccc(S(=O)(=O)N2CCCCC2)cc1NC(=O)c1ccco1,-9.7%,15.8µM*,-0.8,-4.5%,-8.8%,1.1%
CCC(C(=O)Nc1cc(C)ccc1C)n1c(=O)c(C(F)(F)F)nc2ccccc21 (stereo not given),/,-5.1%,/,/,-3.0%,/
O=C(CN(c1ccc(Cl)c(C(F)(F)F)c1)S(=O)(=O)c1ccccc1)N/N=C/c1cccc2c1OCCO2,-34.0%,22.4µM*,-3.5,4.6%,1.3%,-2.2%
COc1cc2c(C#N)c(N3CCOCC3)nc(N)c2c(N)n1,5.4%,15.8µM*,-0.4,-4.2%,-5.9%,0.9%
O=C(C[n+]1ccc2ccccc2c1)c1ccc(F)cc1,/,68.4%,/,/,/,/
CN(C)/C=C/C(=O)c1ccc2noc(-c3ccc(F)cc3)c2c1,7.0%,-2.9%,-5.0,/,4.8%,0.5%
O=C1CCc2cc(S(=O)(=O)Nc3ccccc3-c3ccccc3)ccc2N1,/,/,/,/,2.7%,/
COc1ccc(-c2cccc(C3C4C=CCCC4(C)C(=O)N3Cc3ccccc3)c2)cc1 (stereo not given),/,/,/,/,2.3%,/
CN(Cc1ccccc1)C(=O)COC(=O)c1cc(-c2ccc(Cl)s2)nc2ccccc12,-7.6%,11.2µM*,0.8,1.1%,4.1%,2.7%
COc1cc2c(cc1NC(=O)Cc1ccc(C)cc1)oc1ccccc12,1.12µM*,4.1%,-4.1,-2.3%,12.5%,1.5%
Cn1c(SCc2ccc(Cl)cc2)nnc1-c1ccc(NC(=O)CCc2ccccc2)cc1,/,1.3%,/,/,/,/

# Screening results deposited in PubChem BioAssay by National Center for Advancing Translational Sciences (NCATS).
